Several values for one entry are separate records, joined by “and”; a condition that tells them apart may be missing. Equal entries are not always repeated. Among all 340,000 compounds or so, about 2,500 (0.74%) were called active. Shown is part of a subset that was picked to be rich in actives. A number with no mark means an inactive call.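 How the source made its calls: active means inhibition above about 55% (limit read from the data); inactive means the rest.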

The nature of this assay: Gli-Sufu pathway antagonists, primary screen, luciferase luminescence, Sufu-KO-LIGHT cells, uHTS (AID 588413).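 Further: 0% = DMSO-treated cells and 100% = wells with medium but no cells.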 Particulars: Sufu-KO-LIGHT fibroblasts, Gli luciferase reporter luminescence; at 5 µM; stronger effect = higher value. On the technique in general: A reporter such as luciferase makes a cellular process visible.
With `Cc1ccc(CN(Cc2cccnc2)C(=S)Nc2cc(Cl)ccc2C)cc1`, the inhibition – broadly, the drop in the measured response relative to a control, in per cent – was 12.8%.

Take `CCOc1ccc(NC(=O)N(CC(C)C)CC(C)C)cc1`: the inhibition was -3.25%.

`COc1ccc(S(=O)(=O)Nc2ccccc2C(=O)N2CCCC2)cc1C`: the inhibition was -10.7%.

As to `C[C@@H]1CN([C@@H](C)CO)C(=O)c2cc(NC(=O)C3CC3)ccc2O[C@H]1CN(C)C`, the inhibition is -16%.

Take `CCNCCC(=O)N1c2ccccc2Sc2ccc(NC(=O)OCC)cc21`: the inhibition was 26.4%.

For `NC(=S)NN=C1CCCC(C(F)(F)F)C1` (stereo not drawn), the inhibition is 4.43%.

With `COc1ccccc1NC(=O)CCSc1nnc(-c2ccc(O)cc2)o1`, the inhibition is -0.57%.

As to `COc1cc2c(cc1OC)CN(CC(=O)Nc1ccc(F)cc1)CC2`, the inhibition is 9.09%.

In the case of `CCn1cc(-c2cc(C(=O)O)on2)c(C)n1`, the inhibition was -4.15%.

`CC(C)Nc1nnc(SCC(=O)/C=C2\N(C)c3ccccc3C2(C)C)s1`: the inhibition was 2.92%.

In the case of `COc1cccc(C(=O)Nc2c3c(nn2-c2cccc(C)c2C)CS(=O)(=O)C3)c1OC`, the inhibition is 5.94%.

In the case of `C/C(=N/Nc1nc(-c2ccccc2)c(CC(=O)O)s1)c1ccccc1`, the inhibition was -23%.

As to `O=C(Nc1cc2c3c(c1)C1CCCC1CN3CC1CCCC21)c1ccc([N+](=O)[O-])cc1` (stereo not drawn), the inhibition was 72.5% (active).

Turning to `Cc1ccc(-n2ncc3c(=O)n(-c4ccc(C)c(C)c4)c(-c4ccco4)nc32)cc1`, the inhibition was 4.8%.

For the molecule `Cc1ccc(S(=O)(=O)c2cc3c(=O)n4cccc(C)c4nc3n(CCc3ccccc3)c2=N)cc1C`, the inhibition is 1.35%.

On to `COc1ccc(CC(=O)NCC(=O)N/N=C/c2cc(Br)ccc2OC)cc1`, for which the inhibition is -1.49%.

As to `Cc1ccc(N=Cc2c(O)n(-c3nccs3)c(=O)c3ccccc23)c(C)c1`, the inhibition is -4.34%.

With `COC(=O)Cc1nc2c(N)nc(N)nc2[nH]c1=O`, the inhibition is 5.09%.

Regarding `CCN1/C(=C/C(=S)Nc2ccccc2)Sc2ccccc21`, the inhibition is 67.6% (active).

In the case of `COc1ccc(C2=Nn3c(nnc3-c3ccccc3OC)SC2)cc1OC1CCCC1`, the inhibition is 67.1% (active).

On to `CSc1ccccc1NC(=O)Cc1ccc(Br)cc1`, for which the inhibition is 1.53%.

Regarding `CCc1ccc2nc(N(CCCN(C)C)C(=O)c3ccc4c(c3)OCCO4)sc2c1`, the inhibition was 11.7%.

`COC(=O)Cc1[nH]n(-c2nc3ccccc3s2)c(=O)c1C(C)=Nc1ccc(OC)cc1`: the inhibition is 79.5% (active).

Turning to `Cc1ccc(S(=O)(=O)N2CC(C)N(S(C)(=O)=O)C2)cc1` (stereo not drawn), the inhibition is -2.13%.

In the case of `CCC1CCCCN1CCCNC(=O)Cn1nc(-c2ccccc2)ccc1=O` (stereo not drawn), the inhibition was 57% (active).

Consider `C[C@@H]1NS(=O)(=O)c2cc(Cl)ccc2O[C@@H]1c1ccccc1`, for which the inhibition is -5.11%.

For the molecule `CNC(=O)c1ccsc1NC(=O)c1ccc(S(=O)(=O)N2CCc3ccccc32)cc1`, the inhibition is 5.3%.

In the case of `CN(C(=O)c1cccc([N+](=O)[O-])c1)c1ccccc1C(=O)NCc1ccccc1`, the inhibition is 0.49%.

For the molecule `COc1cc(C2C3C(=O)N(c4ccccc4)C(=O)C3ON2c2ccccc2)ccc1O` (stereo not drawn), the inhibition was 1.38%.

In the case of `CC(C)OCCCNc1ncnc2c1[nH]c1ccc(F)cc12`, the inhibition is 62% (active).

For `Cc1[nH]nc(-c2ccc(OCc3cnn(-c4ccccc4)c3)cc2O)c1Oc1ccc(Cl)cc1`, the inhibition is 4.97%.

For the molecule `COc1ccc(CCNC(=O)CSc2nc3[nH]ncc3c(=O)n2-c2cccc(C(F)(F)F)c2)cc1OC`, the inhibition was 0.76%.

Consider `CCCCN(C(=O)c1ccc(S(=O)(=O)N2CCOCC2)cc1)C1CCS(=O)(=O)C1` (stereo not drawn), for which the inhibition was 0.87%.

As to `COCCCNC(=O)Cn1cc(C(=O)C2CC2)c2ccccc21`, the inhibition was 5.8%.

With `CCn1nc(C(=O)Nc2ccc(N3CCOCC3)cc2)c2ccccc2c1=O`, the inhibition is 6.24%.

On to `Cc1ccc(CN(CC(=O)NC2CCCCC2)C(=O)c2csnn2)cc1`, for which the inhibition was -19.5%.

`N#CCC(=O)Nc1ccc(C(=O)OCC(=O)Nc2sc3c(c2C#N)CCCC3)cc1`: the inhibition was -9.19%.

As to `Cc1ccc(S(=O)(=O)NCCC(=O)NC2CCN(Cc3ccccc3)CC2)cc1`, the inhibition is 3.57%.

On to `COc1ccc(C(=O)NCC(=O)N/N=C/c2cccnc2)cc1`, for which the inhibition is -0.02%.

Regarding `Cc1ccc(C(=O)C[n+]2cc(-c3ccccc3)n3c2CCCCC3)cc1`, the inhibition is 67.1% (active) and 72.5% (active).

Regarding `CNC(=S)NNC(=O)c1cccn(Cc2ccccc2)c1=O`, the inhibition is 13.9%.

For the molecule `N#Cc1ccsc1NC(=O)CN1CCN(S(=O)(=O)c2cc(Cl)ccc2Cl)CC1`, the inhibition was 1.78%.

For `CN1C(=O)CC(c2ccccc2)C1=O` (stereo not drawn), the inhibition is 1.09%.

Consider `CC1(C)CC(=O)NC=C(c2ccccc2)C1`, for which the inhibition was 1.28%.

Take `COc1ccc(NC(=O)NNC(=O)COc2cc(C)c(Cl)c(C)c2)c(OC)c1`: the inhibition was -3.14%.

Take `Cc1cc([N+](=O)[O-])c(-c2ccc(/C=N/n3cnnc3)o2)cc1Cl`: the inhibition is 95.2% (active).

`COc1cccc2c1C(=O)c1c(O)c3c(c(O)c1C2=O)CC(O)(C(C)=NNC(=O)c1ccc(Cl)c(Cl)c1)CC3OC1CC(N)C(O)C(C)O1` (stereo not drawn): the inhibition was 71.2% (active).

Turning to `CCOC(=O)c1c(C)nn(-c2ncccc2NC(=O)CCC(=O)O)c1C`, the inhibition is 1.77%.

With `O=C1/C(=C\c2ccc([N+](=O)[O-])cc2)CS(=O)(=O)C/C1=C/c1ccc([N+](=O)[O-])cc1`, the inhibition was 65.4% (active).

Regarding `COc1ccc(Cn2c(=O)cc(C)[nH]c2=S)cc1`, the inhibition is 8.5%.

Consider `CN(O)C(=S)c1ccccc1`, for which the inhibition was 82.7% (active).

As to `Cc1cccc(C)c1NC(=S)N1CCCCCC1`, the inhibition is 3.64%.

`CCCCn1c(SCC(=O)N2CCC(C(=O)OCC)CC2)nc2cc(S(N)(=O)=O)ccc21`: the inhibition is 6.66%.

On to `O=C(c1cccs1)N(Cc1cc2ccccc2[nH]c1=O)CC1CCCO1` (stereo not drawn), for which the inhibition is 20.4%.

On to `Cc1ccc(CNC(=O)CCN2C(=O)[C@@H]3Cc4ccccc4CN3C2=O)cc1`, for which the inhibition was -9.51%.

For the molecule `CC(=O)N1CCC(C(=O)Nc2nc(-c3ccccc3)ns2)CC1`, the inhibition was -14.5%.

Consider `COc1ccc(C(=O)COC(=O)Cn2cnc3c2c(=O)n(C)c(=O)n3C)c(OC)c1`, for which the inhibition was 3.81%.

As for `CN1CCN(NC(=O)Nc2ccc(Br)cc2)CC1`, the inhibition was -5.05%.

These data come from PubChem BioAssay AID588413 (Sanford-Burnham Center for Chemical Genomics, 2011).
